# Source: PubChem (National Center for Advancing Translational Sciences (NCATS))
# HTT aggregate: qHTS Multiplex Assay to Identify Dual Action Probes in a Cell Model of Huntington: Aggregate Formation (GFP); PC12 HttQ103-GFP aggregates, Acumen cytometry, 40 h; Potency, µM (top dose mostly 46.1 µM), without a hit: at the top dose activity change, negative = inhibition, most hits filed as inhibitors; 220,000 tested, 1.1% active; AID 1688, 2009; also: potency is read from the fitted curve at half-maximal effect; % is scaled to controls: 0 for no effect and ±100 for the full control effect; nearly all actives have a fitted effect of over 60% in size
#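 Aggregates are detected as GFP objects 1–25 µm with signal 6 STDEV over background in lysates of induced PC12 cells. These carry Huntingtin exon 1 with 103 glutamines fused to GFP under an ecdysone promoter; compounds titrated.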
# IMPase Li inh: qHTS Assay for Identifying the Cell-Membrane Permeable IMPase Inhibitors: Potentiation with Lithium; Potency, µM (highest dose often 59.4 µM), for inactives: top-dose activity, negative = IMPase inhibition, usual class: inhibitors; 210,000 tested, 0.35% active; CHO-M1 cells, IP1 TR-FRET (IP-One), carbachol + lithium;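 also: IP1 builds up when IMPase is blocked and the TR-FRET signal falls; potency is read from the fitted curve at half-maximal effect; plate controls were basal vehicle for no effect and high inhibitor control for full effect; nearly all actives have a fitted effect of over 50% in size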
#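 Steps: plate 2000 CHO-M1 cells per well and culture 16–30 h; add compound and lithium; incubate 30 min, 37C; add d2-IP1 tracer and Eu cryptate anti-IP1 antibody in lysis buffer; read after 10 min at room temperature.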
# IMPase inh: qHTS Assay for Identifying the Cell-Membrane Permeable IMPase Inhibitors; inhibition (IP1 accumulation), % at 46.1 µM; 120,000 tested, under 10 active; CHO-M1 cells, IP1 accumulation, HTRF TR-FRET ratio; active = well fitted curve in the direction sought with a large enough effect in the signal ratio, not every such curve was filed as active; inconclusive = small, poorly fitted or top-dose-only effect, or a change in a side signal; inactive = no such curve, though single readings can be large or run the other way; the % refers to the signal ratio;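 also: cells stimulated with carbachol in lithium chloride buffer; plate controls were DMSO basal wells for no effect and reference inhibitor wells for full effect; higher means more IMPase inhibition seen as more IP1 and lower FRET ratio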
# Target sequence (P97697 whole entry, looked up): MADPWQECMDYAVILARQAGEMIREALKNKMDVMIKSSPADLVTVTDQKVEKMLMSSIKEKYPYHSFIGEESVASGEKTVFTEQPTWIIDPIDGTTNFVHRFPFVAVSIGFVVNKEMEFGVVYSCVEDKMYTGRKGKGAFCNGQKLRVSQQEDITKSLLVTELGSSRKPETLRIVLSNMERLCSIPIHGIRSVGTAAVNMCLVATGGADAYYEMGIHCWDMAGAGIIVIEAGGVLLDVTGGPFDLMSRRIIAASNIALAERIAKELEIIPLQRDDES
#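 CHO-M1 cells (CHO stably expressing M1 receptor), compound up to 46 uM final, stimulated with carbachol (50 uM as added) in buffer with 50mM LiCl, pH 7.4, 30 min at 37C. Cytosolic IP1 read by TR-FRET; AC50 from Hill fits.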
# HPGD block: qHTS Assay for Inhibitors of HPGD (15-Hydroxyprostaglandin Dehydrogenase) | purified HPGD, NADH fluorescence kinetic, PGE2 substrate | Potency, µM, for inactives: at the highest dose activity change, negative = inhibition, hits mostly inhibitors | 150,000 tested, 4.3% active; active = well fitted inhibition curve with a large enough effect, not every such curve was filed as active; inconclusive = small, poorly fitted or top-dose-only effect, or another doubt; inactive = no such curve, though single readings can be large or run the other way; also: potency is read from the fitted curve at half-maximal effect; % is scaled to controls: 0 for no effect and ±100 for the full control effect
# Target sequence (P15428 whole entry, looked up): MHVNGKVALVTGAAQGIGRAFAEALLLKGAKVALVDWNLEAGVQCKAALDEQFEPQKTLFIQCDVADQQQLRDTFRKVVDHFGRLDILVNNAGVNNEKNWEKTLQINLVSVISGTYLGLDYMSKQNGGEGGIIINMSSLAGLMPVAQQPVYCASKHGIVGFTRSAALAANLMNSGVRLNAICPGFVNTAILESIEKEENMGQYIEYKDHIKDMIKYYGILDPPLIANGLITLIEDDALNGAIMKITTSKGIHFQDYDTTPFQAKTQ
#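 NADH formation kinetics: reaction with 30 uM PGE2 and 1 mM NAD+ (final), 20 nM enzyme, Tris-HCl pH 8 with Tween 20, after 15 min compound preincubation at room temperature. Fluorescence change, last versus first of five reads.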
# ALDH1A1 block: qHTS Assay for Inhibitors of Aldehyde Dehydrogenase 1 (ALDH1A1); Aldehyde dehydrogenase 1A1 (Homo sapiens), P00352; Purified ALDH1A1, NADH fluorescence, propionaldehyde substrate; Potency, µM (doses to about 75.3 µM), without a hit: top-dose activity, negative = inhibition, actives largely listed as inhibitors; 220,000 tested, 7.3% active; AID 1030, 2008; active = well fitted inhibition curve with a large enough effect, not every such curve was filed as active; inconclusive = small, poorly fitted or top-dose-only effect, or another doubt; inactive = no such curve, though single readings can be large or run the other way;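 also: potency is read from the fitted curve at half-maximal effect; plate controls were no enzyme wells and a reference inhibitor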
# HTT ATP protect: qHTS Multiplex Assay to Identify Dual Action Probes in a Cell Model of Huntington: Cytoprotection (ATP); 230,000 tested, 0.14% active; PC12 HTT-Q103 induced, cytoprotection, ATP luminescence, 40 h; Potency, µM (series often up to 56.4 µM), inactives show cytoprotection (ATP increase), actives largely listed as activators; also: potency is read from the fitted curve at half-maximal effect; % of control where 0% means no effect; nearly all actives have a fitted effect of over 45% in size
#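 Stable PC12 Q103-GFP cells in serum-supplemented, phenol red-free DMEM; induction by tebufenozide at 100 nM final; compound dose series; cell viability quantified luminescently from ATP.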
# The depositor's hits bear a star; ? = inconclusive; / = not tested or not shown; [ ] = remark or other dose. Sampled rows, rich in hits. Any-hit rate of the full collection: about 9.4%. Unless noted, calls follow the shape of the dose curve; as a rule, active = well fitted curve in the direction sought with a large enough effect; inconclusive = small, poorly fitted or top-dose-only effect, or another doubt; inactive = no such curve, though single readings can be large; an effect the other way counts as inactive or inconclusive.
SMILES,HTT aggregate,IMPase Li inh,IMPase inh,HPGD block,ALDH1A1 block,HTT ATP protect
COC(=O)c1ccccc1NC(=O)CN1C(=O)COc2ccc(Cl)cc21,/,/,6.8,/,/,/
COc1ccccc1CC(=O)NCC1CCCO1 (stereo not drawn),2.8%,-14.0%[38.3 µM],-2.1,25.1µM*,-6.6%,-17.7%
CCCCCC(CC)COC(=O)CC(C(=O)OCC(CC)CCCC)S(=O)(=O)O (stereo not drawn),-11.7%,/,/,/,/,-2.3%
Fc1cccc(Cl)c1Cn1nnc(-c2ccc3c(c2)OCO3)n1,-11.8%,35.8%[38.3 µM],1.8,-24.3%,?,-31.5%
CC(=O)N[C@@H](CSC(=O)[C@]1([C@@H](O)C(C)C)NC(=O)[C@H](C)[C@@H]1O)C(=O)O,/,-8.8%,/,-7.2%,11.3%[13.5 µM],-164.6%[10 µM]
COC(=O)C/C=C\[C@@H](C)[C@@H](/C=N\OC[C@@H]1O[C@H](c2ccccc2)C=C[C@@H]1Oc1ccc(OC)cc1)OC,/,/,/,/,-10.1%[13.5 µM],-14.1%[10 µM]
Cc1cc(C)c(C#N)c(SCC(O)CS(=O)(=O)Cc2ccccc2)n1 (stereo not drawn),0.4%,-1.9%[38.3 µM],2.1,-17.8%,28.2µM*,-5.1%[0.074 µM]
CC(=O)OC[C@H]1O[C@@H](O/N=C2/[C@H]3O[C@@H]3[C@@H](O)[C@H]3[C@H]2CCn2c(=O)n(-c4ccccc4)c(=O)n23)[C@H](OC(C)=O)[C@@H](OC(C)=O)[C@@H]1OC(C)=O,/,/,/,/,-9.6%[13.5 µM],2.6%[10 µM]
Cc1cnc(C(=O)Nc2ccc(N3CCCCC3)cc2)cn1,-4.8%,-3.2%,/,/,2.3%,-90.5%
O=C(Nc1nnc(-c2ccncc2)o1)c1ccc(Br)s1,11.2µM*,-9.5%,/,/,5.6%,-110.3%
Cc1[nH]c2ccccc2c1Cc1n[nH]c(=S)o1,-12.3%,-6.6%[38.3 µM],-2.2,?,?,-13.2%
COc1cccc(N2C(=O)C3CCCN3C2c2ccc(Cl)cc2)c1 (stereo not drawn),-6.0%,11.3%[38.3 µM],3.2,-8.3%,5.5%,-13.1%
Cc1cc(C)cc(OCC(=O)NC(Cc2c[nH]c3ccccc23)C(=O)O)c1 (stereo not drawn),/,/,-14.0,/,/,/
CC1=C(C(N)=O)C(c2ccc(C)o2)C(C(N)=O)=C(C)N1,2.7%,20.0%[38.3 µM],-5.9,-9.7%,39.8µM*,-20.3%
COc1ccc(OC)c(-c2c(C#N)c(N)nc3c2c(=O)nc2sccn23)c1,14.0%,-21.9%,/,/,-1.9%,-2.2%
COc1ccccc1-c1ccc(SCc2cccc(C)c2)nn1,22.4µM*,8.6%,/,/,?,?
CNCCCOc1ccc(Cl)cc1C(C)(C)C,-4.3%[9.22 µM],19.1%,/,/,?,-21.6%
COc1cccc(NC(=S)N(CCCN2CCOCC2)Cc2cn(C)c3ccccc23)c1,11.2µM*,-2.2%,/,-16.0%,?,-52.9%[10 µM]
COc1ccc(-c2nnc(SCCC(=O)O)n2-c2ccccc2)cc1,-2.6%,24.1%[38.3 µM],11.1,31.6µM*,?,10.3%[0.074 µM]
Clc1ccc2nc(SCc3nnc(-c4ccccc4)o3)[nH]c2c1,-18.5%,-20.1%[38.3 µM],-5.6,17.8µM*,11.2µM*,-30.1%[10 µM]
Cn1c(=O)cc(OCCCC(=O)NC2CCCC2)c2ccccc21,32.9%,-18.7%[38.3 µM],4.0,14.1µM*,2.8%,-29.6%
COC(=O)N1CCC[C@@]2(CCN(C(=O)Nc3cccc(C#N)c3)C2)C1,/,0.0%,/,-2.2%,-6.3%,-0.4%
